Data published in the supplement of paper PMC8975748.
Where a name gives a salt, the structure may show the parent alone.

Each compound was assayed on Saccharomyces cerevisiae BY4741 SeMeCo community (assay: z-score of subpopulation abundance vs DMSO median, subpopulation auxotrophic for LM; higher = larger share of this subpopulation than in DMSO controls). Conditions: 10 µM; 24 h; SM minimal medium; subpopulation (auxotrophy): LM.
Outline: (§1)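 A community of Saccharomyces cerevisiae BY4741 was built from four plasmids that each restored one auxotrophy and encoded a distinct fluorescent protein. Pre-grown overnight to OD600 1.0 and diluted to 0.3, it was dispensed at 70 µl into 384-well plates acoustically predosed with library drugs for a final 10 µM, and grown 24 h in minimal SM medium. Cells were then paraformaldehyde-fixed and imaged by automated confocal microscopy. Thresholds and autofluorescence correction came from single-auxotroph fluorescent strains, and each subpopulation's abundance was scored as a z-score relative to the vehicle-well median.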

Row | Structure (SMILES) | z-score of subpopulation abundance
1 | C=C[C@]1(C)C[C@@H](OC(=O)CSC(C)(C)CNC(=O)[C@H](N)C(C)C)[C@]2(C)[C@H](C)CC[C@]3(CCC(=O)[C@H]32)[C@@H](C)[C@@H]1O [Valnemulin HCl] | 0.54
2 | C[N+]1(C)CCC(=C(c2ccccc2)c2ccccc2)CC1 [Diphemanil Methylsulfate] | 0.34
3 | CC[C@H]1OC(=O)[C@H](C)[C@@H](O[C@H]2C[C@@](C)(OC)[C@@H](O)[C@H](C)O2)[C@H](C)[C@@H](O[C@@H]2O[C@H](C)C[C@H](N(C)C)[C@H]2O)[C@](C)(O)C[C@@H](C)/C(=N\OCOCCOC)[C@H](C)[C@@H](O)[C@]1(C)O [Roxithromycin] | 0.13
4 | CC(C(=O)O)c1cccc(C(=O)c2ccccc2)c1 (stereo unspecified) [Ketoprofen] | 1.24
5 | C#C[C@]1(O)CC[C@H]2[C@@H]3CCC4=Cc5oncc5C[C@]4(C)[C@H]3CC[C@@]21C [Danazol] | 0.04
6 | Cc1c(OCC(F)(F)F)ccnc1C[S+]([O-])c1nc2ccccc2[nH]1 (stereo unspecified) [Lansoprazole] | 1.16
7 | CC(C(O)c1ccc(O)cc1)N1CCC(Cc2ccccc2)CC1 (stereo unspecified) [Ifenprodil Tartrate] | -0.75
8 | Cc1ncc([N+](=O)[O-])n1C [Dimetridazole] | -0.99
9 | CC(=O)OCC[N+](C)(C)C [Acetylcholine iodide] | -0.62
10 | CC(=O)N1CCN(c2ccc(OCC3COC(Cn4ccnc4)(c4ccc(Cl)cc4Cl)O3)cc2)CC1 (stereo unspecified) [Ketoconazole] | -0.27
11 | CN1C2CCCC1CC(NC(=O)c1nn(C)c3ccccc13)C2 (stereo unspecified) [Granisetron HCl] | 0.45
12 | NC(=O)OCC(COC(N)=O)c1ccccc1 [Felbamate] | -1.27
13 | CCCN(CCC)CCc1cccc2c1CC(=O)N2 [Ropinirole HCl] | 0.91
14 | CC(=O)NO [Acetohydroxamic acid] | 0.84
15 | COc1ccc2c3c1O[C@H]1C[C@@H](O)C=C[C@@]31CCN(C)C2 [Galanthamine HBr] | -0.06
16 | CCN(CC)CC#CCOC(=O)C(O)(c1ccccc1)C1CCCCC1 (stereo unspecified) [Oxybutynin chloride] | -0.32

Row | Structure (SMILES) | z-score of subpopulation abundance
17 | O=C1CC2(CCCC2)CC(=O)N1CCCCN1CCN(c2ncccn2)CC1 [Buspirone HCl] | -0.34
18 | Cc1ccc(-c2cc(C(F)(F)F)nn2-c2ccc(S(N)(=O)=O)cc2)cc1 [Celecoxib] | -0.61
19 | Cc1cccc(N(C)C(=S)Oc2ccc3ccccc3c2)c1 [Tolnaftate] | -0.04
20 | CC(C)Cc1ccc(C(C)C(=O)O)cc1 (stereo unspecified) [Ibuprofen Lysine] | -0.77
21 | O=C(O)CCc1nc(-c2ccccc2)c(-c2ccccc2)o1 [Oxaprozin] | -1
22 | CC[C@H]1OC(=O)[C@H](C)[C@@H](O[C@H]2C[C@@](C)(OC)[C@@H](O)[C@H](C)O2)[C@H](C)[C@@H](O[C@@H]2O[C@H](C)C[C@H](N(C)C)[C@H]2O)[C@](C)(O)C[C@@H](C)C(=O)[C@H](C)[C@H]2OC(=O)O[C@@]21C [Erythromycin Cyclocarbonate] | 0.55
23 | CN1CCC(=C2c3ccccc3C=Cc3ccccc32)CC1 [Cyproheptadine hydrochloride] | -0.35
24 | CCOc1cc(N)c(Cl)cc1C(=O)NCC1CN(Cc2ccc(F)cc2)CCO1 (stereo unspecified) [Mosapride] | -0.41
25 | C/C(=C\C(=O)OCCCCCCCCC(=O)O)C[C@@H]1OC[C@H](C[C@@H]2O[C@H]2[C@@H](C)[C@H](C)O)[C@@H](O)[C@H]1O [Mupirocin calcium] | -0.21
26 | Cc1cc(C)nc(NS(=O)(=O)c2ccc(N)cc2)n1 [Sulfamethazine Sodium Salt] | -0.63
27 | CCN(CC)CCNC(=O)c1cc(Cl)c(N)cc1OC [Metoclopramide] | 0.08
28 | CS(=O)(=O)c1ccc([C@@H](O)[C@@H](CF)NC(=O)C(Cl)Cl)cc1 [Florfenicol] | -0.75
29 | COC(=O)C1=C(C)NC(C)=C(C(=O)OC(C)(C)CN(C)CCC(c2ccccc2)c2ccccc2)C1c1cccc([N+](=O)[O-])c1 (stereo unspecified) [Lercanidipine hydrochloride] | 1.89
30 | O=c1[nH]c2ccccc2n1CCN1CCN(c2cccc(C(F)(F)F)c2)CC1 [Flibanserin] | -0.37
31 | CC1(C)S[C@@H]2[C@H](NC(=O)[C@H](NC(=O)N3CCNC3=O)c3ccccc3)C(=O)N2[C@H]1C(=O)O [Azlocillin sodium salt] | 1.34
32 | CCN(CC)CCOC(=O)c1ccc(N)cc1Cl [Chloroprocaine HCl] | 0.62

What follows are compounds tested on Saccharomyces cerevisiae BY4741 SeMeCo community (assay: z-score of subpopulation abundance vs DMSO median, subpopulation auxotrophic for HM; higher = larger share of this subpopulation than in DMSO controls). Conditions: 10 µM; 24 h; SM minimal medium; subpopulation (auxotrophy): HM.
Outline: as §1

Row | Structure (SMILES) | z-score of subpopulation abundance
33 | C=C[C@]1(C)C[C@@H](OC(=O)CSC(C)(C)CNC(=O)[C@H](N)C(C)C)[C@]2(C)[C@H](C)CC[C@]3(CCC(=O)[C@H]32)[C@@H](C)[C@@H]1O [Valnemulin HCl] | 0.32
34 | C[N+]1(C)CCC(=C(c2ccccc2)c2ccccc2)CC1 [Diphemanil Methylsulfate] | 0.58
35 | CC[C@H]1OC(=O)[C@H](C)[C@@H](O[C@H]2C[C@@](C)(OC)[C@@H](O)[C@H](C)O2)[C@H](C)[C@@H](O[C@@H]2O[C@H](C)C[C@H](N(C)C)[C@H]2O)[C@](C)(O)C[C@@H](C)/C(=N\OCOCCOC)[C@H](C)[C@@H](O)[C@]1(C)O [Roxithromycin] | 0.24
36 | NCc1ccccc1CC(=O)N[C@@H]1C(=O)N2C(C(=O)O)=C(CSc3nnnn3CC(=O)O)CS[C@H]12 [Ceforanide] | 1.01
37 | CC(C(=O)O)c1cccc(C(=O)c2ccccc2)c1 (stereo unspecified) [Ketoprofen] | 0.55
38 | C#C[C@]1(O)CC[C@H]2[C@@H]3CCC4=Cc5oncc5C[C@]4(C)[C@H]3CC[C@@]21C [Danazol] | -0.49
39 | CC(C(O)c1ccc(O)cc1)N1CCC(Cc2ccccc2)CC1 (stereo unspecified) [Ifenprodil Tartrate] | -0.88
40 | Cc1ncc([N+](=O)[O-])n1C [Dimetridazole] | -0.42
41 | CC(=O)OCC[N+](C)(C)C [Acetylcholine iodide] | -1.48
42 | CC(=O)N1CCN(c2ccc(OCC3COC(Cn4ccnc4)(c4ccc(Cl)cc4Cl)O3)cc2)CC1 (stereo unspecified) [Ketoconazole] | -1.06
43 | CN1C2CCCC1CC(NC(=O)c1nn(C)c3ccccc13)C2 (stereo unspecified) [Granisetron HCl] | 0.45
44 | CCCN(CCC)CCc1cccc2c1CC(=O)N2 [Ropinirole HCl] | 0.44
45 | CC(=O)NO [Acetohydroxamic acid] | 0.32
46 | COc1ccc2c3c1O[C@H]1C[C@@H](O)C=C[C@@]31CCN(C)C2 [Galanthamine HBr] | 0.96
47 | O=C1CC2(CCCC2)CC(=O)N1CCCCN1CCN(c2ncccn2)CC1 [Buspirone HCl] | -0.83
48 | Cc1ccc(-c2cc(C(F)(F)F)nn2-c2ccc(S(N)(=O)=O)cc2)cc1 [Celecoxib] | -0.54
49 | Cc1cccc(N(C)C(=S)Oc2ccc3ccccc3c2)c1 [Tolnaftate] | -0.59

Row | Structure (SMILES) | z-score of subpopulation abundance
50 | CC(C)Cc1ccc(C(C)C(=O)O)cc1 (stereo unspecified) [Ibuprofen Lysine] | -1.04
51 | O=C(Nc1cc(Cl)cc(Cl)c1O)c1c(O)c(Cl)cc(Cl)c1Cl [Oxyclozanide] | -2.11
52 | CN1CCN(CC(=O)N2c3ccccc3C(=O)Nc3cccnc32)CC1 [Pirenzepine dihydrochloride] | -0.85
53 | O=C(O)CCc1nc(-c2ccccc2)c(-c2ccccc2)o1 [Oxaprozin] | -0.83
54 | CC[C@H]1OC(=O)[C@H](C)[C@@H](O[C@H]2C[C@@](C)(OC)[C@@H](O)[C@H](C)O2)[C@H](C)[C@@H](O[C@@H]2O[C@H](C)C[C@H](N(C)C)[C@H]2O)[C@](C)(O)C[C@@H](C)C(=O)[C@H](C)[C@H]2OC(=O)O[C@@]21C [Erythromycin Cyclocarbonate] | 0.9
55 | CN1CCC(=C2c3ccccc3C=Cc3ccccc32)CC1 [Cyproheptadine hydrochloride] | -0.58
56 | CC(Cc1ccc(O)c(O)c1)C(C)Cc1ccc(O)c(O)c1 (stereo unspecified) [Nordihydroguaiaretic acid (NDGA)] | -0.39
57 | CCOc1cc(N)c(Cl)cc1C(=O)NCC1CN(Cc2ccc(F)cc2)CCO1 (stereo unspecified) [Mosapride] | -0.23
58 | C/C(=C\C(=O)OCCCCCCCCC(=O)O)C[C@@H]1OC[C@H](C[C@@H]2O[C@H]2[C@@H](C)[C@H](C)O)[C@@H](O)[C@H]1O [Mupirocin calcium] | 0.83
59 | CCN(CC)CCNC(=O)c1cc(Cl)c(N)cc1OC [Metoclopramide] | 0.05
60 | CC1=C(C(=O)OCCN(Cc2ccccc2)c2ccccc2)C(c2cccc([N+](=O)[O-])c2)C(P2(=O)OCC(C)(C)CO2)=C(C)N1 (stereo unspecified) [Efonidipine] | 1.87
61 | CS(=O)(=O)c1ccc([C@@H](O)[C@@H](CF)NC(=O)C(Cl)Cl)cc1 [Florfenicol] | -1.52
62 | COC(=O)C1=C(C)NC(C)=C(C(=O)OC(C)(C)CN(C)CCC(c2ccccc2)c2ccccc2)C1c1cccc([N+](=O)[O-])c1 (stereo unspecified) [Lercanidipine hydrochloride] | 2.19
63 | O=c1[nH]c2ccccc2n1CCN1CCN(c2cccc(C(F)(F)F)c2)CC1 [Flibanserin] | -0.79
64 | NC1CCN(c2nc3c(cc2F)c(=O)c(C(=O)O)cn3-c2ccc(F)cc2F)C1 (stereo unspecified) [Tosufloxacin p-Toluenesulfonate Hydrate] | -0.46
65 | CC1(C)S[C@@H]2[C@H](NC(=O)[C@H](NC(=O)N3CCNC3=O)c3ccccc3)C(=O)N2[C@H]1C(=O)O [Azlocillin sodium salt] | -0.15
66 | CCN(CC)CCOC(=O)c1ccc(N)cc1Cl [Chloroprocaine HCl] | -0.02
